Drawing on PubChem BioAssay, this text covers viability for 40 compounds.

Records with an inconclusive call do not appear. A number with no mark means an inactive call.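 Rule for the calls, unless noted: active = viability at or below 27.92% in each of two runs, the all-compound median minus 4 SD; inconclusive = no clear call, values can overlap the other calls; inactive = the rest.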

A short description of the first experiment: growth suppression of beta-catenin knockout HCT116, pilot screen, human colon tumor cells (AID 823;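 active = cell viability at or below a set limit in both duplicate runs, the limit being the all-compound median minus 4 SD, cut at about 23% in these data, passing the limit was not always enough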;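 note: 0% = wells killed by 20 µM Hyamine and 100% = untreated DMSO cell wells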). Particulars: CellTiter-Glo, 60 h, at 10 µM, hits give low values.
Broadly, the viability is a read-out of living cells in per cent, often relative to untreated cells. Turning to `COc1ccc2cc(CCNC(=O)C3CCCC3)c(=O)[nH]c2c1`, the viability was 109%. With `Cc1cc(C(=O)CN2CC(C)OC(C)C2)c(C)n1-c1ccccc1` (configuration not stated), the viability was 97.6%.

With `Cc1ccc2oc(=O)c3cc(C(=O)NCc4ccco4)sc3c2c1`, the viability was 102%.

As to `C1CCc2c(nc3nnnn3c2N2CCOCC2)C1`, the viability was 107%. As for `Cc1ccc(C(=O)NCc2ccc(Cl)c(Cl)c2)o1`, the viability was 98%.

Consider `O=C(NC1CCN(C(=O)N2c3ccccc3Sc3ccccc32)CC1)c1ccco1`, for which the viability was 65.1%. Consider `O=C(O)CCC(C(=O)O)n1c(O)c(C2=c3ccccc3=NC2=O)sc1=S` (configuration not stated), for which the viability was 97.7%.

Consider `Cc1cc(C(=O)N2CCN(S(C)(=O)=O)CC2)sc1-c1ccccc1`, for which the viability was 94.9%. With `O=c1[nH]c2ccccc2n1Cc1ccc(F)cc1`, the viability was 96.6%. On to `COC(=O)CCc1n[nH]c(=O)[nH]c1=O`, for which the viability is 106%.

Consider `COc1ccc(C(=S)N(C)C)cc1OC`, for which the viability is 98.8%. Same read-out and setting: the same measure for `CCCCn1c(CNC(=O)C(C)(C)C)nc2ccccc21`: 98%; for `C/C(NCCN1CCOCC1)=C(\C#N)C(N)=O`: 105%.

Take `O=C(Nc1ccc(Br)cc1F)C1CCCN(S(=O)(=O)c2cnc[nH]2)C1` (configuration not stated): the viability is 92.2%.

Consider `CCN1CCN(C(=O)Cn2ncc3c2-c2ccccc2OC3)CC1`, for which the viability is 106%. For the compound `CC1CCc2nn(CC(=O)N3CCCCCC3)cc2C1` (configuration not stated), the viability was 100%.

Consider `Nc1nnc(N2CCc3ccccc32)s1`, for which the viability was 105%.

Take `COc1ccc(-c2nnc(SCC(=O)Nc3cc(F)ccc3C)o2)cc1`: the viability is 101%. In the case of `CCc1nnc(NC(=O)CSc2nc3c(c(=O)n2CC)SC(C)C3)s1` (configuration not stated), the viability is 99.2%. For the compound `O=C(O)CCc1nnc2n(Cc3ccc(F)cc3)c(=O)c3ccccc3n12`, the viability was 99.2%.

In the case of `CC(=O)NCCc1cc2ccc(C)c(C)c2[nH]c1=O`, the viability was 103%. On the same count and under the same terms, in the case of `O=C(Cn1c(=O)oc2cc(S(=O)(=O)N3CCCC3)ccc21)N1CCN(c2ccccn2)CC1` it was 90%. `COc1ccc(-c2cn3c(C)c(C(=O)NC(C)(C)C)sc3n2)cc1`: the viability was 81.5%.

A further experiment can be described thus: growth suppression of PTEN-deleted HCT116, pilot screen, cell-based, HCT116 clonal line, CellTiter-Glo (AID 824).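 Note: 0% = 20 µM Hyamine control and 100% = vehicle cell control.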 Particulars: 60 h, at 10 µM, hits give low values. A general note: Cellular ATP, detected with luciferase, serves as a proxy for viable cell number.
As for `CCCCOC(=O)c1ccc(NC(=O)CSCc2n[nH]c(=O)[nH]2)cc1`, the viability was 102%. As to `CCNc1nc(NCC)nc(-n2nc(C)cc2C)n1`, the viability is 103%. As for `CCOC(=O)c1cc(NC(=O)NCc2ccco2)c(C)nc1C`, the viability was 99.3%. On to `COc1cc2c(=O)n(Cc3ccccc3)c(=O)n(CC(=O)NCC3CCCO3)c2cc1OC` (configuration not stated), for which the viability was 94.1%. On the same count and under the same terms, the same measure for `CCC(CO)N=CC1=C(O)CC(C)(C)CC1=O` (configuration not stated): 98.8%; for `COC(=O)CCSCC(=O)Nc1nnc(C)s1`: 93.1%; for `COc1cc(OC)nc(NC(=O)C(C)C)n1`: 97.3%. With `CC(NC(=O)c1ccco1)C(c1cccs1)N1CCOCC1` (configuration not stated), the viability is 99.5%. For `CCn1ccnc1C(O)c1cccc(OC)c1OC` (configuration not stated), the viability is 96.3%. On the same count and under the same terms, the same measure for `Cc1cc(C)nc(SCC(=O)Oc2ccc3oc(=O)cc(C)c3c2)n1`: 95.4%. Turning to `CCCCCn1c(N(C)Cc2ccccc2)nc2c1c(=O)[nH]c(=O)n2C`, the viability is 69.3%. The same measure, in the same setting: in the case of `Cc1cc(C)cc(-n2cc3c(=O)n(C)c(=O)n(C)c3c2)c1` it was 103%. With `O=C(C1CC(=O)N(C2CCCC2)C1)N1CCN(c2ccc(F)cc2)CC1` (configuration not stated), the viability is 95.2%.

Consider `COC(=O)C1=CN(C)C=C(C(=O)OC)C1c1ccsc1`, for which the viability is 89.3%.

On to `CCCC(=O)c1c(NC)cc(C)oc1=O`, for which the viability was 92.2%. The same measure, in the same setting: the same measure for `CCOc1cccc(C2c3c(oc4ccccc4c3=O)C(=O)N2c2ccccn2)c1` (configuration not stated): 93.9%. In the case of `CN(C)CCNC(=O)c1ccc2c(c1)N(Cc1ccc(F)cc1)CCS2`, the viability is 55.1%. For the compound `COc1ccc2cc(CCNC(=O)C3CCCC3)c(=O)[nH]c2c1`, the viability was 98.5%. As to `Cc1cc(C(=O)CN2CC(C)OC(C)C2)c(C)n1-c1ccccc1` (configuration not stated), the viability was 99.6%. Consider `Cc1ccc2oc(=O)c3cc(C(=O)NCc4ccco4)sc3c2c1`, for which the viability is 96.6%. On to `C1CCc2c(nc3nnnn3c2N2CCOCC2)C1`, for which the viability was 98.4%. As to `Cc1ccc(C(=O)NCc2ccc(Cl)c(Cl)c2)o1`, the viability is 98.5%.

Take `O=C(NC1CCN(C(=O)N2c3ccccc3Sc3ccccc32)CC1)c1ccco1`: the viability is 59.7%.

As to `O=C(O)CCC(C(=O)O)n1c(O)c(C2=c3ccccc3=NC2=O)sc1=S` (configuration not stated), the viability was 95.3%.
